WRN helicase inh = inhibitors of human WRN helicase | Potency, µM (doses to about 114 µM), for the others: top-dose activity change, negative = inhibition, actives largely listed as inhibitors | WRN helicase unwinding, fluorescent forked duplex, kinetic | AID 651768 | actives 0.46% (n = 360,000); further: on the % scale 0 is the no-effect control and ±100 the full control effect; nearly all actives have a fitted effect of over 55% in size
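Primary qHTS, 1536-well format. 20 nM WRN + compound, 15 min RT; start with 100 nM forked fluorophore/quencher duplex, 2 mM ATP (final); kinetic read ex 525/em 598 nm.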
POLH inh = blocks human DNA polymerase eta activity; recombinant Pol eta, fluorescent DNA replication assay; Q9Y253; Potency, µM (highest dose often 114 µM), without a hit: top-dose activity change, negative = inhibition, hits mostly inhibitors; actives 1.2% (n = 390,000); further: on the % scale 0 is the no-effect control and ±100 the full control effect
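Pol eta (10 nM) was preincubated with compounds for 15 min at room temperature, after which fluorescent replication substrate (50 nM final) was added to start the reaction. Fluorescence was read kinetically at 0 and 10 min.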
POLB inh = inhibitors of human DNA polymerase beta | Pol beta primer extension/strand displacement, fluorescence kinetic | Potency, µM (doses to about 114 µM), inactives show at the top dose activity change, negative = inhibition, actives largely listed as inhibitors | actives 1.3% (n = 340,000); further: on the % scale 0 is the no-effect control and ±100 the full control effect
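Homogeneous kinetic assay of primer extension and strand displacement by 10 nM Pol beta, preincubated 15 min at room temperature with compound before 50 nM substrate (final) was added. Read at 0 and 10 min; four-parameter Hill fit.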
POLI inh = blocks human DNA polymerase iota activity; Q9UNA4; Pol iota fluorescent replication assay, 10 min; Potency, µM (doses to about 115 µM), inactives show at the highest dose activity, negative = inhibition, usual class: inhibitors; actives 1% (n = 390,000); AID 588590
Target sequence (Q9UNA4 whole entry, looked up): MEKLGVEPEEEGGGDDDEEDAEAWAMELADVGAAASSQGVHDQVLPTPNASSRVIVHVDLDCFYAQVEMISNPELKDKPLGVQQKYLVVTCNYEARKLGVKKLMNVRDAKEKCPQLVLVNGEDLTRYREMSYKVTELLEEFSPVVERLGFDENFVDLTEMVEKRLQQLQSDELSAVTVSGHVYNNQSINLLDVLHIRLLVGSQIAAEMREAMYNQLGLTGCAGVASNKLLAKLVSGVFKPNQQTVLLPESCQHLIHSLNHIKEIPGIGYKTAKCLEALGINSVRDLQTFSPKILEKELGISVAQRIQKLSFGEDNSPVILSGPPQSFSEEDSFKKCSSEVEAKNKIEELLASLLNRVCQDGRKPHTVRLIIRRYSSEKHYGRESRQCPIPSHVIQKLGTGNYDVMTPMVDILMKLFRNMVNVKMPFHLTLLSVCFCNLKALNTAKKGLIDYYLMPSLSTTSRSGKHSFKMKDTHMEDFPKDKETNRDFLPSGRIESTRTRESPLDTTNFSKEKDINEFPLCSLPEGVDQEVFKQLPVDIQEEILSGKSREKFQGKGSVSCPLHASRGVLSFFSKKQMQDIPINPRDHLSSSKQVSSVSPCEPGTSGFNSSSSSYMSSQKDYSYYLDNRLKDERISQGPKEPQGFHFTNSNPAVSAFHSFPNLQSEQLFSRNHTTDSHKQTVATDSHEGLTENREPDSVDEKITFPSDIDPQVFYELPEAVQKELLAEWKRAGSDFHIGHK
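Fluorescent replication assay read twice, at 0 min and 10 min after adding 50 nM (final) substrate. Enzyme (10 nM) and compounds were first incubated 15 min at room temperature; enzyme-free buffer wells were negative controls.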
Pol kappa inh = DNA polymerase kappa (human) inhibition. Q9UBT6. purified Pol kappa, fluorescent DNA synthesis assay, 10 min. Potency, µM (top dose mostly 107 µM), for inactives: at the top dose activity, negative = inhibition, most hits filed as inhibitors. actives 0.53% (n = 400,000); further: on the % scale 0 is the no-effect control and ±100 the full control effect
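Here, compound and 10 nM enzyme are combined for 15 min at room temperature; adding 50 nM substrate (final) starts DNA synthesis, tracked by fluorescence at 0 and 10 min against buffer-only wells.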
* hit, by the source's call; ? = inconclusive; · = not tested or not shown; ! = not active in a repeat; [ ] = another dose, or the depositor's remark. Compounds with a hit are over-represented: about 2.3% of the library has one in this group of screens. The call rests on the fitted dose curve; in most records, active means well fitted curve in the direction sought with a large enough effect; inconclusive means small, poorly fitted or top-dose-only effect, or another doubt; inactive means no such curve, though single readings can be large; an effect the other way counts as inactive or inconclusive. Potency means the concentration at half of the fitted maximal effect.

SMILES	WRN helicase inh	POLH inh	POLB inh	POLI inh	Pol kappa inh
CC(C)OC(=O)C(O)(c1ccc(Cl)cc1)c1ccc(Cl)cc1	·	·	·	·	-3.4%[60.1 µM]
COC(C(=O)C(O)C(C)O)C1Cc2cc3cc(OC4CC(OC5CC(O)C(OC)C(C)O5)C(OC(C)=O)C(C)O4)c(C)c(O)c3c(O)c2C(=O)C1OC1CC(OC2CC(OC3CC(C)(O)C(OC(C)=O)C(C)O3)C(O)C(C)O2)C(O)C(C)O1 (stereo unspecified)	·	·	·	·	21.2µM*
CCOP(=S)(OCC)Oc1ccc(Cl)cc1Cl	·	·	·	·	11.4%[60.1 µM]
Cc1ccc(NP(=O)(Oc2ccccc2F)Oc2ccccc2F)cc1C	-17.4%	-16.7%	-16.6%	89.1µM*	?
Cc1cccc(C(=O)Nc2nnc(SCC(=O)NCc3ccco3)s2)c1	-1.3%	-10.0%	·	30.1%	-2.9%
O=[N+]([O-])/C=C/c1c(Cl)cccc1Cl	31.6µM*	-1.3%	·	2.4%	-12.8%
COc1ccc(Cn2c(N)c(C(=O)NCc3ccco3)c3nc4ccccc4nc32)cc1	-14.9%	?	56.2µM*	?	-16.3%
CC(Cc1ccc(C(C)(C)C)cc1)CN1CC(C)OC(C)C1 (stereo unspecified)	·	·	·	·	-0.5%[60.1 µM]
CCCCn1c(N)c(C(=O)NCc2cccs2)c2nc3ccccc3nc21	-7.5%	-2.7%	-9.1%	?	-6.6%
COc1ccc(CC2C(=O)N(C)C(=O)N(C)C2=O)c(OC)c1	?	-0.3%	-14.0%	?	-13.2%
O=C(c1ccc(CS(=O)(=O)c2ccccc2)o1)N1CCC2(CC1)OCCO2	-5.8%[11.6 µM]	89.1µM*	?	?	-35.9%
C=C/C(=C/C(=O)C[C@H](C)C[C@@H](C)CC[C@H](O)[C@H](C)C(=O)C[C@@H](O)[C@H](C)[C@@H](C)OC(=O)C[C@@H](O)C1=C(C)C(=O)OC1=O)CC	·	·	·	·	4.74µM*
C=CCOc1ccc(CC2C(=O)N(C)C(=O)N(C)C2=O)cc1	-6.6%[11.6 µM]	15.8µM*	?	?	-16.3%
CCN(CC)c1ccc(/C=C/[N+](=O)[O-])cc1	-19.7%	-10.4%	-12.5%	?	2.2%
O=S(=O)(CCN1CCN(c2ccccn2)CC1)c1ccc(Cl)cc1Cl	-28.8%	-10.2%	-0.2%	174.7%	-2.3%
Cn1cccc1C(=O)OCC(=O)NCc1cccs1	-15.0%	-15.8%	·	105.5%	-4.3%
O=C(O)c1cc(O)c(O)c(O)c1	·	·	·	·	10µM*!
COCCCn1c(N)c(C(=O)NCCC(C)C)c2nc3ccccc3nc21	-16.3%	-12.4%	5.5%	4.47µM*	-27.6%
Cc1ccc(/C=C2\C(=O)NC(=O)N(CC3CCCO3)C2=O)s1 (stereo unspecified)	-19.6%	-18.2%	?	?	-23.2%
Cc1cc(/C=C2/C(=O)NC(=O)N(c3ccc(Br)cc3)C2=O)c(C)n1C	-10.3%	-10.9%	-29.1%	-17.8%[58.9 µM]	-12.3%
CNCCc1ccc(O)c(O)c1	10.0%	-5.8%[57.1 µM]	-0.5%[57.1 µM]	89.1µM*	?
CCOC(=O)c1ccc(N=C(c2ccccc2)c2c(O)n(C)c(=O)n(C)c2=O)cc1	-10.0%	-14.0%	8.3%	?	-8.8%
CN1C(=O)C(=Cc2ccccc2OCCOc2ccc([N+](=O)[O-])cc2)C(=O)N(C)C1=O	-16.5%	-13.1%	0.0%	?	-9.3%
CCCCn1c(NS(=O)(=O)c2ccc(C)cc2)c(C(=O)OCC)c2nc3ccccc3nc21	-24.4%	-7.0%	9.8%	2.51µM*	-1.2%
O=C1NC(=O)C(=Cc2ccc(Oc3ccc([N+](=O)[O-])cc3)cc2)C(=O)N1	25.1µM*	?	?	60.9%	-16.3%
SMILES	WRN helicase inh	POLH inh	POLB inh	POLI inh	Pol kappa inh
CN(CC(=O)NC(=O)NCc1ccco1)CC(=O)Nc1ccccc1Cl	1.5%[11.6 µM]	?	7.7%	50.1µM*	?
CN(C)CCNC(=S)Nc1ccccc1Cl	5.8%	-15.4%	-13.6%	195.3%	-16.0%
CCN(CC)c1ccc(CC2C(=O)N(C)C(=O)N(C)C2=O)cc1	20µM*	-21.5%	13.0%	?	-6.5%
CC(=O)[O][Hg][c]1ccccc1	·	·	·	·	-7.0%[19.4 µM]
O=C1NC(=S)N(c2ccc(F)cc2)C(=O)/C1=C/c1ccccc1O	-0.4%[57.1 µM]	-9.0%	-18.7%	35.3%	-0.6%
C=CCN1C(=O)NC(=O)/C(=C/c2cc3c4c(c2)CCCN4CCC3)C1=O	-28.7%	44.7µM*	?	20µM*	?
CC(=O)c1ccc2c(c1)C1C(Cl)C(Sc3ccccc3[N+](=O)[O-])CC1C(C(=O)O)N2 (stereo unspecified)	-29.9%	3.55µM*	39.8µM*	?	?
COC(=O)c1ccc(N=C(c2ccccc2)c2c(O)n(C)c(=O)n(C)c2=O)cc1	2.9%	-0.4%	10.4%	31.6µM*	-15.0%
CCOC(=O)N1CC(C)N(/[N+]([O-])=N/Oc2ccc([N+](=O)[O-])cc2[N+](=O)[O-])CC1C (stereo unspecified)	·	·	·	?	-7.4%
Cc1cc(/C=C/c2ccnc3ccccc23)ccc1N(CCCl)CCCl	·	·	·	?	-13.6%
Cc1cc(/C=C/c2cccc3sc(C)[n+](CCCCI)c23)ccc1N(CCCl)CCCl	·	·	·	79.4µM*	56.2µM*
O=[N+]([O-])c1cccc(O)c1	-6.1%	-13.3%	·	-12.7%	1.3%
CCCCCn1c(N)c(C(=O)NCc2cccs2)c2nc3ccccc3nc21	-4.5%	-12.5%	15.1%	22.4µM*	-0.6%
Cc1ccc(N2C(=O)/C(=C/c3ccc(CN(CCC#N)S(C)(=O)=O)o3)C(=O)NC2=S)cc1	50.1µM*	2.24µM*	6.31µM*	3.16µM*	17.8µM*
COc1ccc(N2C(=O)/C(=C/c3ccc(N(C)C)o3)C(=O)NC2=S)cc1	-5.4%	-25.4%	2.4%	?	-18.0%
C=CCSC1=N/C(=C\c2cc(OC)c3c(c2)OCO3)C(=O)S1	-21.9%	?	22.4µM*	?	-20.8%
COc1cc(C=C2C(=O)NC(=O)NC2=O)ccc1OCc1ccc([N+](=O)[O-])cc1	44.7µM*	-25.8%	-6.7%	46.1%	-9.6%
CC(C)OCCCNC(=O)c1c(N)n(CC2CCCO2)c2nc3ccccc3nc12 (stereo unspecified)	-21.1%[57.1 µM]	-13.1%	?	7.08µM*	-12.7%
CC(C)C[C@H](NC(=O)[C@@H](N)Cc1ccccc1)C(=O)N[C@@H](Cc1ccccc1)C(=O)N[C@@H](CCC(N)=O)C(=O)N1CCC[C@H]1C(=O)N[C@@H](CCC(N)=O)C(=O)N[C@@H](CCCN=C(N)N)C(=O)N[C@@H](Cc1ccccc1)C(N)=O	·	·	·	·	15.7%[60.1 µM]
O=C1/C(=C/c2ccc(N(CCCl)CCCl)cc2)Cc2ccccc21	·	·	·	1.2%	-10.1%
CC[C@@]1(O)C(=O)OCc2c1cc1n(c2=O)Cc2cc3c(O)cccc3nc2-1	·	·	·	·	29.9µM*

Screening results (PubChem)
